Screening results as filed in PubChem.
Cycloheximide cs: counter-screen for Shiga toxin inhibitors: cycloheximide protein synthesis inhibition; cell reporter, cycloheximide protein synthesis inhibition counterscreen; max response, %; 300,000 compounds, 12% hits; in the data active = max response mostly above about 13%, no sharp cut-off; inactive = mostly below about 14%; also: read at 38.3 µM for the half of the compounds with a filed dose; 0% is about no effect
Shiga inhibitor: Shiga toxin inhibition; 290,000 compounds, 9.2% hits; Vero cells, Shiga toxin protein synthesis inhibition reporter; AID 2315; inhibition, % at 38.7 µM; in the data active = inhibition mostly above about 28%, no sharp cut-off; inactive = mostly below about 43%; also: 0% is about no effect
Pf growth 96h: P. falciparum growth inhibition at 96 hour, primary screen for plastid delayed-death inhibitors; P. falciparum luciferase reporter growth, 96 h; Potency, µM (series often up to 28.7 µM), inactives show at the highest dose activity change, negative = inhibition, most hits filed as inhibitors; 320,000 compounds, 6.9% hits; AID 504834; also: potency is read from the fitted curve at half-maximal effect; % is scaled to controls: 0 for no effect and ±100 for the full control effect
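P. falciparum expressing integrated firefly luciferase, in erythrocytes at 2% hematocrit, 0.05% parasitemia, incubated with compounds 96 h at 37 C, 5% CO2. Growth inhibition read as loss of luminescence; two-generation exposure targets delayed-death apicoplast inhibitors.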
Pf growth 48h: P. falciparum growth inhibition at 48 hours (one generation); P. falciparum luciferase growth in erythrocytes, 48 h; Potency, µM (doses to about 28.7 µM), inactives show at the top dose activity change, negative = inhibition, hits mostly inhibitors; 310,000 compounds, 5.9% hits; also: potency is read from the fitted curve at half-maximal effect; % is scaled to controls: 0 for no effect and ±100 for the full control effect
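First compound was added to culture medium, then infected red cells at 0.1% parasitemia and 2% hematocrit (final). After incubation at 37 C under 5% CO2, luciferase detection reagent was dispensed and light output recorded.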
LASV entry inh: Lassa virus entry inhibition; Potency, µM (doses to about 37.9 µM), without a hit: top-dose activity change, negative = inhibition, most hits filed as inhibitors; 300,000 compounds, 1.2% hits; AID 540256; Lassa virus pseudotype entry inhibition, cell reporter; calls by dose curve; tested in HEK293 cells; also: potency is read from the fitted curve at half-maximal effect; % is scaled to controls: 0 for no effect and ±100 for the full control effect; nearly all actives have a fitted effect of over 50% in size
Marburg entry inh: inhibitors of Marburg virus binding or cell entry; 300,000 compounds, 1.8% hits; AID 540276; Marburg virus pseudotyped entry inhibition, cell reporter; Potency, µM (top dose mostly 37.8 µM), without a hit: top-dose activity change, negative = inhibition, most hits filed as inhibitors; calls by dose curve; tested in HEK293 cells; also: potency is read from the fitted curve at half-maximal effect; % is scaled to controls: 0 for no effect and ±100 for the full control effect
The depositor's hits bear a star; u = inconclusive; x = no result shown; [ ] = another dose, or the depositor's remark. Only some compounds are listed: those with a hit (about 19% of all), similar ones and a draw of the others. Unless noted, calls follow the shape of the dose curve; as a rule, active = well fitted inhibition curve with a large enough effect; inconclusive = small, poorly fitted or top-dose-only effect, or another doubt; inactive = no such curve, though single readings can be large or run the other way.

SMILES | Cycloheximide cs | Shiga inhibitor | Pf growth 96h | Pf growth 48h | LASV entry inh | Marburg entry inh
O=C1N(C2CCCC2)C[C@@H]2C[C@@H](c3cccn3-c3ccccn3)N3CCC[C@@]123 | 1.8 | -9.8 | 0.9% | -14.7% | 10.1% | u
CCOc1ccc(NC(=O)CN(C)C(=O)c2cc(-c3ccc(OC)cc3)nc3ccccc23)cc1OCC | x | x | 7.38µM* | 9.28µM* | -22.6% | -20.2%
Cc1ccc(N=Cc2c(O)n(-c3ccc4c(c3)OCO4)c(=O)c3ccccc23)cc1 | -2.9 | -10.3 | 8.28µM* | x | -9.1% | 2.2%
Cc1cccc(N=Nc2cnc(N)s2)c1 | 47.1* | 48.8* | 96.1% | 184.2% | 11.1% | -18.0%
CCn1nc(C(=O)Nc2ccc(S(=O)(=O)Nc3nccs3)cc2)c2ccccc2c1=O | 6.8 | -3.5 | x | u | -3.7% | 4.2%
Cc1cc(C)cc(OCC(=O)N(Cc2cccs2)c2ccc(Cl)cc2)c1 | x | x | x | x | 3.8%[46.1 µM] | -8.0%[46.1 µM]
COC(=O)c1ccc(COc2ccccc2/C=N/Nc2cccc(C(=O)O)c2)cc1 | 55.3* | 80.0* | 36.2% | 8.2% | x | x
O=C(NNC(=O)c1ccncc1)c1ccccc1 | -3.5 | -6.3 | u | 11.3%[0.00184 µM] | x | x
COc1ccc(S(=O)(=O)Nc2cccc(-c3ccc(N4CCOCC4)nn3)c2)cc1F | x | x | x | x | 3.8%[46.1 µM] | x
N#Cc1cc2cc3c(cc2nc1N1CCCCC1)OCCO3 | 21.8* | 46.1 | -3.8% | 21.0% | u | u
CC1CCN(S(=O)(=O)c2ccc3nc(NCc4ccc(N(C)C)cc4)ccc3c2)CC1 | x | x | x | x | -16.2%[46.1 µM] | x
Cc1cccc(NC(=O)CN2C(=O)N/C(=C\c3ccc(N4CCOCC4)cc3)C2=O)c1 | 39.2* | 68.2* | u | 45.4% | -16.0% | 28.1%
CCN(CC)C(=O)C1CCN(S(=O)(=O)c2ccc3oc4ccccc4c3c2)CC1 | -1.4 | -5.6 | u | 8.7% | -26.7% | u
Cc1sc(NC(=O)CSC2=NCCS2)nc1-c1ccccc1 | -2.9 | -11.2 | -57.6% | x | u | u
Cc1cccc(NC(=O)Nc2ccc(C#N)cc2)n1 | 17.6* | 17.3 | u | -7.4% | x | 0.6%
N/C(Cc1ccc(Cl)cc1Cl)=N\OC(=O)c1ccccc1 | 19.5* | 31.5* | 32.0% | u | x | x
O=Cc1ccccc1OCCCOc1cccc2cccnc12 | 23.9* | 56.1* | 327.3% | 33.9% | x | x
O=C(N/N=C/c1ccc2c(c1)OCO2)c1cccc(NC(=O)c2ccccc2Cl)c1 | 12.2 | 47.9* | 41.6% | 1.7% | u | u
COc1cc(/C=C(\C#N)C(=O)NCc2ccccc2)ccc1OCc1ccc(C(=O)O)cc1 | 0.7 | 18.9 | u | 13.1µM* | x | x
O=C(Nc1ccc(OCc2ccccc2)cc1)c1cccs1 | 44.0* | x | 136.6% | 75.8% | x | x
Cc1cccc(NC2=CC(=O)CC(C)(C)C2)c1C | -2.5 | -34.6 | -23.5% | 3.3% | x | x
Cc1ccc(/C=N/NC(=O)c2ccc3nc[nH]c3c2)o1 | -0.7 | 9.3 | -6.6% | u | 3.6%[46.1 µM] | -6.0%[46.1 µM]
CCCOC(=O)C[N+](C)(C)CCOC1CC2CCC1(C)C2(C)C (stereo not given) | 0.5 | 4.6 | 1.47µM* | 1.85µM* | x | x
Cc1ccc(-c2noc(COc3ccc4c(c3)OCO4)n2)cc1 | -1.3 | 7.7 | 25.2% | 5.6% | -6.7% | -2.8%
O=C(NCc1ccc2c(c1)OCO2)c1c(Cl)cccc1Cl | -0.7 | -12.1 | u | 0.0% | u | -13.8%
SMILES | Cycloheximide cs | Shiga inhibitor | Pf growth 96h | Pf growth 48h | LASV entry inh | Marburg entry inh
CN=c1scc(-c2ccc(OC)cc2)n1/N=C(\C)c1cccnc1 | 32.0* | 57.3* | u | -24.0% | -41.8% | u
CCc1ccc(CCC(=O)Nc2sc3c(c2C#N)CCCC3)o1 | 1.2 | 3.9 | x | -18.8% | u | 2.31µM*
CC(=O)c1cccc(NS(=O)(=O)N2CCCCC2)c1 | -1.9 | -0.9 | x | 17.6% | -2.2% | 9.5%[46.1 µM]
CCCn1c(N2CCC(Cc3ccccc3)CC2)nc2c1c(=O)[nH]c(=O)n2C | -5.5 | -27.0 | -16.6% | u | u | u
Cc1cc(C(=O)OCC(=O)c2cccc([N+](=O)[O-])c2)c2ccccc2n1 | -1.9 | -11.9 | u | 2.6% | 0.3% | 2.6%
Cc1ccc(C)c(-n2nnnc2Sc2nnnn2-c2ccccc2)c1 | -2.1 | -19.6 | -3.7% | x | u | 14.6µM*
COc1ccccc1OCC(=O)NCC1CCCCC1 | 12.3 | 45.8 | 54.0% | 36.9% | 20.4% | 7.3%
O=C(C/C=N/OCc1ccccc1F)c1cnc(-c2ccc(Cl)cc2)s1 | -1.6 | 20.4 | 14.1% | 30.6% | 2.0% | 10.1%
COc1cccc(NC(=O)c2ccc3snnc3c2)c1 | 37.5* | 80.5* | -61.9% | 77.3% | 14.9% | -13.6%
COCCOC(=O)C1=C(C)N(c2ccccc2)C(=S)NC1c1ccccc1C(F)(F)F (stereo not given) | 23.2 | -8.6 | u | -20.4% | 1.6% | u
COc1ccc(/C=C/C(=O)Nc2cccc(S(=O)(=O)N3CCOCC3)c2)cc1OC | x | x | u | -12.0% | u | u
O=C(NCc1cccnc1)Nc1cccc(F)c1 | -1.5 | 9.3 | 18.7% | 3.9% | x | x
COc1ccccc1N(O)C1CC(=O)N(c2ccc(F)cc2)C1=O (stereo not given) | 32.0* | 61.4* | 43.5% | 8.6% | 0.0% | -21.0%
Cc1ccc2c(COC(=O)c3ccccc3OC(F)F)cc(=O)oc2c1 | 26.2* | 47.4 | 28.0% | 4.2% | 4.6% | 15.8%[46.1 µM]
C#CCOCCOCCOCCNc1nc(N2CCN(C(=O)[C@H](C(C)C)n3cc(CCO)nn3)CC2)nc(N2CCN(C(=O)[C@H]([C@@H](C)CC)n3cc(CCCCN)nn3)CC2)n1 | -3.7 | -12.5 | u | u | -3.9% | 9.7%
COc1cccc(-n2c(SCC(=O)O)nnc2-c2cccnc2)c1 | -1.1 | -4.7 | u | 16.4% | 0.0% | 9.9%
Cc1ccc(C(=O)OCC(=O)N(C)C2CCS(=O)(=O)C2)cc1S(=O)(=O)N1CCOCC1 (stereo not given) | x | x | -14.5% | -7.3% | 2.9% | 24.6%
Cc1cc(C)nc(NN=C(c2ccccc2)c2ccccc2)n1 | -4.3 | -3.0 | 13.1µM* | u | u | 10.3µM*
Cc1cc(NC(=O)CS(=O)(=O)Cc2ccccc2)no1 | -3.4 | -2.3 | -0.9% | 8.1% | 5.6%[46.1 µM] | -0.1%[46.1 µM]
Cc1ccc(C(=O)NNC(=O)Cc2csc(-c3csc(C)n3)n2)cc1 | 0.1 | -13.4 | 26.0% | 33.4% | x | x
